Experimental data as given in PubChem BioAssay AID2501 (Southern Research Specialized Biocontainment Screening …, 2010).
The whole screen tested about 2,200 compounds, of which about 1,200 (55%) were called active. No cut-off is given here; in the data, nearly all actives have IC50 up to about 92 µM. So high a share suggests a set chosen from earlier hits. The list shows a part of the results.

Experiment: counter assay for TAg ATPase ADP read-out – biochemical, ADP-Hunter, fluorescence, counter-screen (AID 2501);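 note: purified T antigen ATPase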
Conditions: series mostly up to 100 µM
For O=C(NC1CCCCCC1)c1cccnc1Sc1ccc(Cl)cc1, the IC50 was “inactive”.
In the case of C=CCc1ccc(OCCN2CCc3ccccc3C2)c(OC)c1, the IC50 is reported as “inactive”.
For COc1cc(/C=N/n2c(-c3n[nH]c4c3CCC4)n[nH]c2=S)ccc1O, the IC50 was 5.13 µM (active).
For O=C1NC(=S)SC1=C1CCCC1, the IC50 was “inactive”.
For CN(C)c1ccc(NC(=O)CN2CCC(N3CCCCC3)CC2)cc1, the IC50 was 6.64 µM (active).
In the case of Cc1nn(C(C)C(=O)O)c2ccccc12 (stereo not drawn), the IC50 is reported as “inactive”.
In the case of COC(=O)c1sc2nc(-c3ccco3)ccc2c1N, the IC50 is reported as “inactive”.
For CN(C)c1ccc(NC(=O)c2ccc(N3CCOCC3)nc2)cc1, the IC50 was 3.34 µM (active).
For COc1cccc(NS(=O)(=O)c2ccc3c(c2)C2C=CCC2C(c2ccc(C(=O)O)cc2)N3)c1 (stereo not drawn), the IC50 was “inactive”.
In the case of c1coc(-c2nc3ccccc3nc2-c2ccco2)c1, the IC50 is reported as “inactive”.
In the case of C=CCn1c(-c2ccc3ncccc3c2)n[nH]c1=S, the IC50 is reported as “inactive”.
With Nc1cc(C(=O)O)ccc1Nc1ccccc1 the IC50 was 5.63 µM (active).
For O=C1OCC(CO)(CO)N=C1NNc1ccccc1Cl, the IC50 was 9.24 µM (active).
For COc1cccc(-n2cnnn2)c1, the IC50 was “inactive”.
In the case of COCCNC(=O)Nc1ccc2nc(-c3ccco3)c(-c3ccco3)nc2c1, the IC50 is reported as “inactive”.
In the case of Cc1ccc(C2C(C#N)=C(N)Oc3c2oc(CO)cc3=O)o1 (stereo not drawn), the IC50 is reported as “inactive”.
For N#Cc1nc(Cc2cccc3ccccc23)oc1NCCN1CCOCC1, the IC50 was “inactive”.
In the case of CCOc1cc(/C=N/n2cnnc2)ccc1O, the IC50 is reported as 6.86 µM (active).
With COc1cc(/C=N/N=C(\N)c2nonc2N)ccc1O the IC50 was 4.89 µM (active).
In the case of Nc1nc(Sc2c([N+](=O)[O-])cc(C(F)(F)F)cc2[N+](=O)[O-])n[nH]1, the IC50 is reported as “inactive”.
In the case of O=c1c(-c2ccc(O)cc2)coc2cc(OC3OC(CO)C(O)C(O)C3O)ccc12 (stereo not drawn), the IC50 is reported as 12.9 µM (active).
With Cc1cccc(C)c1NC(=O)C(c1ccc([N+](=O)[O-])cc1)N(C)C(=O)c1ccccn1 (stereo not drawn) the IC50 was “inactive”.
With O=C(c1cc(F)ccc1F)C1CCCN(C(=O)c2ccc(F)cc2Cl)C1 (stereo not drawn) the IC50 was “inactive”.
In the case of N#Cc1c(NC(=O)CCC(=O)O)sc2c1CCCC2, the IC50 is reported as “inactive”.
With CCOc1cc(/C=N\NC(=O)Cn2nnc3ccccc32)ccc1O the IC50 was 5.43 µM (active).
In the case of COC/C=C/C1=CC2=CC(=O)C(C)(OC(=O)CCC(=O)OC)C(=O)C2=CO1 (stereo not drawn), the IC50 is reported as “inactive”.
With CCOc1cccc(=O)c2c(C)n(-c3ccc(C(=O)O)cc3)c(C)c12 the IC50 was “inactive”.
With Cc1cc(C)c(S(=O)(=O)c2ccccc2Cl)c(Cl)n1 the IC50 was “inactive”.
For CC(C)CN(Cc1c(O)ccc2c3c(c(=O)oc12)CCC3)CC(C)C, the IC50 was 5.92 µM (active).
For Cc1cc(O)c(C=O)c2c1C(=O)Oc1c(CO)c(O)c3c(c1O2)C(O)OC3=O (stereo not drawn), the IC50 was “inactive”.
With CN1CCc2[nH]c3ccc(C(=O)NN)cc3c2C1 the IC50 was “inactive”.
In the case of CS(=O)(=O)c1ccc(NC(=O)CCN2C(=O)C3CCCCC3C2=O)cc1 (stereo not drawn), the IC50 is reported as “inactive”.
In the case of CC1CCN(CC(C)OC(=O)c2ccc3c(c2)OCCO3)CC1 (stereo not drawn), the IC50 is reported as “inactive”.
In the case of COc1ccc(/C=N/NC(=O)c2ccc(Br)cc2)cc1CN1CCOCC1, the IC50 is reported as 13 µM (active).
In the case of O=C1/C(=N/n2cnnc2)c2ccccc2N1Cc1ccccc1, the IC50 is reported as “inactive”.
For Cc1cc(C)nc(NC2=NCC(=O)N2c2cc(Cl)cc(Cl)c2)n1, the IC50 was “inactive”.
For O=C1NC(=NCc2ccccc2)S/C1=C/c1ccc(O)cc1, the IC50 was 8.9 µM (active).
With Nc1ncc(N=Nc2cc(C(=O)O)ccc2Cl)s1 the IC50 was 12.4 µM (active).
In the case of O=C1COc2ccc(C(=O)COC(=O)/C=C/c3ccc(Br)o3)cc2N1, the IC50 is reported as “inactive”.
In the case of COc1ccc2c(c1OC)C(=O)N(c1ccc(O)cc1)C2, the IC50 is reported as 2.39 µM (active).
With Cc1nnc(SCC(=O)Nc2ccc(N(C)C)cc2)n(N)c1=O the IC50 was 5.56 µM (active).
With COc1cc(/C=C(\C#N)C(=O)c2ccc(O)c(O)c2)cc(I)c1O the IC50 was 12.3 µM (active).
With Cc1ccc(NC(=O)CN2C(=O)N/C(=C/c3cccn3-c3ccc(C(=O)O)cc3)C2=O)cc1 the IC50 was “inactive”.
In the case of Cc1nonc1C(=O)N/N=C/c1ccc(O)c(O)c1, the IC50 is reported as 2.13 µM (active).
In the case of CC(C)(C)c1nnc(NC(=O)CN2C(=O)C3C4C=CC(C4)C3C2=O)s1 (stereo not drawn), the IC50 is reported as “inactive”.
With O=C(CCc1ccc(O)c(O)c1)NNC(=S)Nc1ccc(Br)cc1Cl the IC50 was 19.5 µM (active).
In the case of Cc1cccc(OCC(=O)NC(=S)NNC(=O)c2ccncc2)c1, the IC50 is reported as “inactive”.
In the case of O=C(N/N=C/c1ccc(O)c(O)c1)c1cccc(S(=O)(=O)N2CCCC2)c1, the IC50 is reported as 4.88 µM (active).
With Cc1ccc2nsnc2c1NS(=O)(=O)c1c(C)ccc2nsnc12 the IC50 was “inactive”.
In the case of COc1ccc(NCCc2ccccn2)cc1, the IC50 is reported as 2.41 µM (active).
For Cc1cc(-c2n[nH]c(=S)n2/N=C/c2cccs2)n[nH]1, the IC50 was 52.3 µM (active).
With O=C(OC1CCCCC1=O)c1cc(=O)c2ccccc2o1 (stereo not drawn) the IC50 was “inactive”.
For Cc1ccc(S(=O)(=O)N2CCN(CC(=O)N/N=C\c3ccc(O)c(O)c3)CC2)cc1, the IC50 was 3.2 µM (active).
For CC1C=CCC2C(=O)N(c3cc(Cl)ccc3O)C(=O)C12 (stereo not drawn), the IC50 was “inactive”.
With O=c1oc2c3c4c(cc2s1)CCCN4CCC3 the IC50 was “inactive”.
With CCN(CC)c1ccc(NC(=O)CCNC(=O)c2ccco2)cc1 the IC50 was 5.22 µM (active).
With COc1ccc(/C=N/NC(=O)c2cc(O)c(O)c(O)c2)cc1Cn1cc([N+](=O)[O-])cn1 the IC50 was “inactive”.
With Nc1ccc2nc(CCCO)[nH]c2c1 the IC50 was 2.74 µM (active).
In the case of O=c1cc(CN2CCN(Cc3ccccc3)CC2)c2ccc(O)c(O)c2o1, the IC50 is reported as 10.9 µM (active).
For O=C(Nc1ccc2[nH]c(=O)[nH]c2c1)c1cccc([N+](=O)[O-])c1, the IC50 was “inactive”.
With COC(=O)C1=C(C)N(Cc2ccccc2)C(=NCCCCO)N[C@H]1c1ccccc1 the IC50 was “inactive”.
In the case of COc1cc(/C=N\Nc2nc(-c3cccs3)c(NC(C)=O)s2)ccc1O, the IC50 is reported as 4.67 µM (active).
With Cc1nn(-c2ccc(Cl)cc2)c2[nH]c(=O)c(CNCc3ccc4c(c3)OCO4)cc12 the IC50 was “inactive”.
In the case of Oc1cc(O)c2c(c1)OC(c1ccc(O)c(O)c1)C(O)C2 (stereo not drawn), the IC50 is reported as 3.95 µM (active).
For O=C(O)CCC(=O)Nc1ccc(SSc2ccc(NC(=O)CCC(=O)O)cc2)cc1, the IC50 was “inactive”.
For O/N=C/c1ccc2ccccc2c1, the IC50 was “inactive”.
For COc1ccc(NC(=O)N2CCCC(C(=O)Nc3cccc(C)c3C)C2)cc1 (stereo not drawn), the IC50 was “inactive”.
With O=[N+]([O-])c1ccc(-[n+]2ccc3ccccc3c2)c([N+](=O)[O-])c1 the IC50 was “inactive”.
With CCOC1=C/C(=C/c2c(N)n3nc(-c4ccccc4)sc3nc2=O)C=CC1=O the IC50 was 11.2 µM (active).
In the case of CCNC(=O)NC(=O)C(C)OC(=O)c1cc(S(=O)(=O)N2CCCCCC2)ccc1OC (stereo not drawn), the IC50 is reported as “inactive”.
With CC(/C=N/n1c(-c2n[nH]c3c2CCC3)n[nH]c1=S)=C\c1ccco1 the IC50 was 49 µM (active).
In the case of O=C(COC(=O)COc1cccc(C(F)(F)F)c1)NC1CCCC1, the IC50 is reported as “inactive”.
For COc1ccc(C(=O)N/N=C/c2ccc(OC)c(CN3CCc4cc(OC)c(OC)cc4C3C)c2)cc1 (stereo not drawn), the IC50 was “inactive”.
In the case of Cc1cccc(/C=N/n2c(-c3ccncc3)n[nH]c2=S)c1, the IC50 is reported as 88.6 µM (active).
With CN1CCc2cccc3c2[C@H]1Cc1ccc(O)c(O)c1-3 the IC50 was “inactive”.
In the case of Brc1ccc(-c2n(-c3ccccn3)c3ccccc3[n+]2-c2ccccn2)cc1, the IC50 is reported as “inactive”.
For Cc1ccc(C)c(S(=O)(=O)N2CCCCC2CCNC(=O)C(=O)NCc2ccco2)c1 (stereo not drawn), the IC50 was “inactive”.
In the case of Oc1ccccc1C(=S)N1CCCCCC1, the IC50 is reported as 13.9 µM (active).
For CN(C)c1ccc(Nc2nc(-c3cccnc3)cs2)cc1, the IC50 was 5.96 µM (active).
With O=C(Nc1ccc(Nc2ccccc2)cc1)N1CCOCC1 the IC50 was 3.84 µM (active).
With CCOc1cc(/C=N\NC(=O)CC(=O)NCCc2ccccc2)ccc1O the IC50 was 4.71 µM (active).
In the case of Cc1ccc(NC(=S)NCC2CCN(C(C)c3ccccc3)C2)cc1C (stereo not drawn), the IC50 is reported as “inactive”.
For COc1cc(/C=C2\C(=N)N3N=C(S(C)(=O)=O)SC3=NC2=O)ccc1OS(=O)(=O)c1ccc(C)cc1, the IC50 was 28.6 µM (active).
For Fc1ccccc1CSc1nnnn1-c1ccc2c(c1)OCO2, the IC50 was “inactive”.
For Cc1cc(NC(=O)c2noc3c2CCCCC3)no1, the IC50 was “inactive”.
For O=C(O)CN1C(=O)/C(=C/c2ccc(N3CCCCC3)o2)SC1=S, the IC50 was 38.4 µM (active).
In the case of Cc1nn(-c2ccccc2)c2[nH]c(=O)c(CNc3ccc(N4CCOCC4)cc3)cc12, the IC50 is reported as 3.77 µM (active).
For CCCc1cc(C(=O)N2CCCC(C(=O)c3cccc4ccccc34)C2)n(C)n1 (stereo not drawn), the IC50 was “inactive”.
In the case of O=C1NN(c2ccccc2)C(=O)/C1=C/c1ccc(-c2ccc(Cl)c(C(=O)O)c2)o1, the IC50 is reported as 13.7 µM (active).
For COc1cc([C@@H]2Oc3cc(C4Oc5cc(O)cc(O)c5C(=O)[C@H]4O)ccc3O[C@H]2CO)ccc1O (stereo partly drawn), the IC50 was 31.4 µM (active).
In the case of CC(=O)Oc1cc2cccc(OC(C)=O)c(=O)c2c(OC(C)=O)c1OC(C)=O, the IC50 is reported as 91.6 µM (active).
In the case of C(=N\Nc1nc2ccccc2[nH]1)/c1cccs1, the IC50 is reported as 7.86 µM (active).
For COc1cc(/C=N/NC(=O)c2nnn(-c3nonc3N)c2-c2cccs2)ccc1O, the IC50 was 3.94 µM (active).
With CCOC(=O)c1c(NC(=O)/C=C/C(=O)O)sc(C)c1-c1ccc(Cl)cc1 the IC50 was “inactive”.
In the case of CCn1cnc2cc(NCc3cccc(OC)c3O)ccc21, the IC50 is reported as 3.71 µM (active).
In the case of O=C1NC(=S)S/C1=C\c1ccc(SCc2ccccc2)o1, the IC50 is reported as “inactive”.
For CCOc1ccc(C(=O)N(Cc2ccc(OC)cc2)Cc2cc3cc(OC)ccc3[nH]c2=O)cc1, the IC50 was “inactive”.
For OCCc1c[nH]c2ccc(C(F)(F)F)cc12, the IC50 was “inactive”.
In the case of O=C1c2sc3nc4n(c(=O)c3c2CCC1Br)CCCCC4 (stereo not drawn), the IC50 is reported as “inactive”.
With COc1ccc(N=Cc2c(O)cc(C)oc2=O)cc1 the IC50 was 6.29 µM (active).
For O=C1CC(c2ccco2)CC(O)=C1C=Nc1cc(Cl)cc(Cl)c1 (stereo not drawn), the IC50 was “inactive”.
In the case of O=C(Nc1ccc2c(c1)C(=O)OC2)c1ccc(C(F)(F)F)cc1, the IC50 is reported as “inactive”.
For Cc1occc1C(=O)N/N=C/C=C/c1ccc(N(C)C)cc1, the IC50 was 12.2 µM (active).
